The target of experiment [1] is Gonadotropin-releasing hormone receptor (Homo sapiens) (UniProt P30968). As to the kind of experiment: Human gonadotropin-releasing hormone receptor (GnRHR) small molecule agonists, calcium flux assay in GnRHR-HEK293 cells (AID 1920063). Further: nearly all actives have a fitted effect of over 35% in size. In short, it runs like this: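 HEK293 cells stably expressing human GnRHR were dye-loaded for 1 h at 37 C. Compound was added in agonist mode and fluorescence (Ex/Em 480/540) recorded kinetically for 3 min. Fifteen concentrations, triplicates.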
Sequence of Gonadotropin-releasing hormone receptor (Homo sapiens) (P30968 whole entry, looked up): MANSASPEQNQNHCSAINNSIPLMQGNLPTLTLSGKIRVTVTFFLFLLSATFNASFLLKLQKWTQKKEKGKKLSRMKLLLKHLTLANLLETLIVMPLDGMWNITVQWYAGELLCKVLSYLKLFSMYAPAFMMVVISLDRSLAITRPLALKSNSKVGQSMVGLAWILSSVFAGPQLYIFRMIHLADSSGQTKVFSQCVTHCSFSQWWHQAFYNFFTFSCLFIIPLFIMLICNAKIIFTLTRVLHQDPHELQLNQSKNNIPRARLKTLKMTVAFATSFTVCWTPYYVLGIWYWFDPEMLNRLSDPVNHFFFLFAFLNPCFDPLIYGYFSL
On the technique in general: Calcium flux is commonly read through the fluorescence of an indicator in the cells.

Experiment [2] deals with KiSS-1 receptor (Homo sapiens) (UniProt Q969F8). As to the kind of experiment: Human kisspeptin (KISS1R) small molecule agonists, calcium flux assay in KISS1R-HEK293 cells (AID 1920064; active means well fitted activation curve with a large enough effect in the repeat runs). The gist of the method:
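HEK293 cells stably expressing human KISS1R were loaded with calcium dye for 1 h at 37 C, then given compound; fluorescence (Ex/Em 480/540) was read kinetically for 3 min. Fifteen concentrations, triplicate.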

Experiment [3] can be described thus: G protein-coupled receptor (GPCR) small molecule agonists, calcium flux assay: HEK293 wild type cell line counter screen (AID 1920065). The gist of the method:
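Wild-type HEK293 cells plated 18 h, loaded with calcium dye 1 h at 37 C, then compounds added in agonist mode (ATP as positive control). Kinetic fluorescence Ex/Em 480/540 recorded 3 min at 1 sec intervals; 15 concentrations, triplicate.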

A short description of experiment [4]: p53 small molecule agonists, cell-based qHTS assay: qHTS cell viability counter screen (AID 1963581). Further: nearly all actives have a fitted effect of over 45% in size. In short, it runs like this: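 p53RE-bla HCT-116 cells, compounds added 5 h after plating and incubated 16 h at 37 C. Cytotoxicity measured in the same wells as intracellular ATP by CellTiter-Glo luminescence after 30 min at room temperature.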
Background: In qHTS, concentration-response curves come from the screen itself.

Experiment [5] has as its target 5-hydroxytryptamine receptor 2A (Homo sapiens) (UniProt P28223). As to the kind of experiment: 5-hydroxytryptamine receptor 2A (HTR2A) small molecule antagonists, cell-based qHTS assay (AID 1963586). Further: nearly all actives have a fitted effect of over 45% in size. In short, it runs like this: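 Antagonist-mode intracellular calcium assay: DOI (4 nM) added after 5 min compound pre-incubation at room temperature to dye-loaded HTR2A-CHO cells. Fluorescence followed for 3 min, sampled every second.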

Experiment [6] has the same target. The experiment can be described thus: 5-hydroxytryptamine receptor 2A (HTR2A) small molecule agonists, cell-based qHTS assay (AID 1963587). Further: nearly all actives have a fitted effect of over 30% in size. In short, it runs like this: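 HTR2A-CHO cells, plated 18 h at 37 C/5% CO2, dye-loaded 1 h at 37 C; compounds in DMSO added by pin tool (agonist mode). Intracellular calcium flux read as kinetic fluorescence on FDSS over 2 min at 1 s intervals.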

Experiment [7] is described as follows: cAMP Responsive Elements (CRE) small molecule agonists, cell-based qHTS assay (AID 1963590). In short, it runs like this: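 CRE-bla HEK 293T cells, 2,000/well in DMEM with 10% dialyzed FBS and 25 mM HEPES, pre-incubated 18 h at 37 C, then exposed to compound 3 h at 37 C. Beta-lactamase reporter read with LiveBLAzer B/G FRET substrate after 2 h at room temperature.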

The nature of experiment [8]: cAMP Responsive Elements (CRE) small molecule antagonists, cell-based qHTS assay (AID 1963591; active means well fitted inhibition curve with a large enough effect in the signal ratio in the repeat runs, not every such curve was filed as active; the % refers to the signal ratio). The gist of the method: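 CRE-bla HEK293T cells plated 18 h, then given compound plus NKH477 at 0.25 uM final for 3 h at 37C. Beta-lactamase reporter read with LiveBLAzer B/G FRET substrate after 2 h at room temperature.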
The target in experiment [9] is Beta-2 adrenergic receptor (Homo sapiens) (UniProt P07550). As to the kind of experiment: Adrenergic beta2 receptor (ADRB2) small molecule antagonists, cell-based qHTS assay (AID 1963592). Further: series mostly up to about 92 µM; nearly all actives have a fitted effect of over 50% in size. In short, it runs like this: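 Cells (CHO, stable ADRB2 overexpression) incubated 18-20hr at 37C; compounds added from DMSO; agonist mix (1nM isoproterenol, 100uM IBMX, 25uM Ro-20-1724) added; 0.5hr RT; d2-cAMP and anti-cAMP-cryptate added; 1hr RT; 665/615 nm read.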
Sequence of Beta-2 adrenergic receptor (Homo sapiens) (P07550 whole entry, looked up): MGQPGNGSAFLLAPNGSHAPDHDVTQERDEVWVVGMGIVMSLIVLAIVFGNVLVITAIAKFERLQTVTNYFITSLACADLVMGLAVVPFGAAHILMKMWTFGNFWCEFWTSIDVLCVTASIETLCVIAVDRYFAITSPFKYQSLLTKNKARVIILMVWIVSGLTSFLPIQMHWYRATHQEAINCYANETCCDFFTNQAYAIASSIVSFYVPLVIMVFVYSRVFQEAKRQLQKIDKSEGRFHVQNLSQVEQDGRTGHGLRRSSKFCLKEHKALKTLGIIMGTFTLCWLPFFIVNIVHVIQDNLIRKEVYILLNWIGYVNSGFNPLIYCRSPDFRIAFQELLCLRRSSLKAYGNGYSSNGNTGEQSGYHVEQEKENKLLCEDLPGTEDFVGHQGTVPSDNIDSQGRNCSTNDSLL

The target is the same in experiment [10]. As to the kind of experiment: Adrenergic beta2 receptor (ADRB2) small molecule agonists, cell-based qHTS assay (AID 1963593).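 Further: CHO cells stably overexpressing human ADRB2.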 In short, it runs like this: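 CHO cells stably over-expressing ADRB2 were plated overnight at 37C, then dosed with compounds plus a stimulation mix containing 100uM IBMX and 25uM Ro-20-1724 for 0.5hr at room temperature. cAMP was measured by HTRF competition, 1hr.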

The target of experiment [11] is D(2) dopamine receptor (Homo sapiens) (UniProt P14416). The experiment can be described thus: Dopamine D2 receptor (DRD2) small molecule agonists, cell-based qHTS assay (AID 1963594). Further: nearly all actives have a fitted effect of over 35% in size. In short, it runs like this: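 HEK293 cells stably expressing DRD2 were cultured 24 h at 37 C, then given Ro20-1724 (0.1 mM final) and compounds for 10 min at room temperature. NKH477 (200nM) was then added for 30 min. cAMP was read by HTRF.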
Sequence of D(2) dopamine receptor (Homo sapiens) (P14416 whole entry, looked up): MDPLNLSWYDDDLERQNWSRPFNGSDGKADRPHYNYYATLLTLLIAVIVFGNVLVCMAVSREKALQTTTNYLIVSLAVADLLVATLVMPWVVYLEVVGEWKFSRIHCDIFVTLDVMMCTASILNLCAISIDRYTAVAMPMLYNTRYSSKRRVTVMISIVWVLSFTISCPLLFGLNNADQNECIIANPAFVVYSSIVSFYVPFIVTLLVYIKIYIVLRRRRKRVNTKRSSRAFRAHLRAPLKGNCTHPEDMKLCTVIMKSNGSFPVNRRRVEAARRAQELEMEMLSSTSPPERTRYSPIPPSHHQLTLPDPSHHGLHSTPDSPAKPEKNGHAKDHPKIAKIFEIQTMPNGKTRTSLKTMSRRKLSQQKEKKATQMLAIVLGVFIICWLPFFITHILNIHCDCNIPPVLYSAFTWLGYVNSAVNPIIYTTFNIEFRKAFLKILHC

Experiment [12] has the same target. As to the kind of experiment: Dopamine D2 receptor (DRD2) small molecule antagonists, cell-based qHTS assay (AID 1963595; active means well fitted inhibition curve with a large enough effect in the signal ratio in the repeat runs, with a control signal flat; the % refers to the signal ratio). The gist of the method:
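DRD2-HEK293; 0.1 mM Ro20-1724; cpd 10 min RT; NKH477 200 nM + quinpirole 12 nM, 30 min RT; HTRF cAMP (cAMP-d2/anti-cAMP cryptate), 665/620 nm ratio after 1 h.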

Experiment [13] can be described thus: p53 small molecule agonists, cell-based qHTS assay with rat liver microsomes (AID 1963578). In short, it runs like this: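 p53RE-bla cells, 4,000/well, pre-incubated 5 h, then given compounds plus rat liver microsomes (0.5 mg/mL final) and NADPH (0.5 mg/mL final). Incubation 16 h at 37 C; beta-lactamase reporter read by LiveBLAzer fluorescence after 2 h at room temperature.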

The nature of experiment [14]: p53 small molecule agonists, cell-based qHTS assay with human liver microsomes: qHTS cell viability counter screen (AID 1963579). Further: nearly all actives have a fitted effect of over 45% in size. In short, it runs like this: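 p53RE-bla cells, 4,000/well, dosed 5 hours after plating, with human liver microsomes (0.5 mg/mL final) plus NADPH (0.5 mg/mL final), 16 hours at 37 C. Viability read as CellTiter-Glo luminescence after 30 min at room temperature.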

Experiment [15] in a line: p53 small molecule agonists, cell-based qHTS assay (AID 1963582; active means well fitted activation curve with a large enough effect in the signal ratio in the repeat runs, not every such curve was filed as active; the % refers to the signal ratio). In short, it runs like this:
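p53RE-bla reporter cells, compounds added in DMSO after 5 h plating, incubated 16 h at 37 C. Beta-lactamase read via 2 h room-temperature LiveBLAzer B/G FRET substrate, fluorescence intensity.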

The target in experiment [16] is Muscarinic acetylcholine receptor M1 (Homo sapiens) (UniProt P11229). The experiment can be described thus: Cholinergic receptor muscarinic 1 (CHRM1) small molecule antagonists, cell-based qHTS assay (AID 1963588). Further: nearly all actives have a fitted effect of over 40% in size. The gist of the method:
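CHRM1-CHO calcium-flux assay, antagonist mode. Cells were seeded 18 h, dye-loaded 1 h at 37 C and given compound for 5 min at RT, then acetylcholine was added at 50nM. FDSS fluorescence was read 3 min; 15 concentrations, three runs.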

The target is the same in experiment [17]. The experiment can be described thus: Cholinergic receptor muscarinic 1 (CHRM1) small molecule agonists, cell-based qHTS assay (AID 1963589). Further: nearly all actives have a fitted effect of over 35% in size. The gist of the method:
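CHO cells stably expressing human CHRM1 were loaded with calcium dye for 1 h at 37 C, then compound was added in agonist mode. Intracellular calcium fluorescence was followed kinetically at 1 s intervals. Fifteen concentrations were tested in three independent runs.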

A short description of experiment [18]: p53 small molecule agonists, cell-based qHTS assay with rat liver microsomes: qHTS cell viability counter screen (AID 1963580). Further: nearly all actives have a fitted effect of over 45% in size. Further: potency means the concentration at half of the fitted maximal effect. The gist of the method:
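In HCT-116 cells carrying a p53 response element-bla reporter, compounds were metabolically activated in situ by rat liver microsomes with NADPH over 16 h. Cell ATP content then served as the cytotoxicity measure.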

Experiment [19] in a line: p53 small molecule agonists, cell-based qHTS assay with human liver microsomes (AID 1963577). In short, it runs like this: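 p53RE-bla cells, 4,000/well, compound added after 5 h, with human liver microsomes 0.5 mg/mL and NADPH 0.5 mg/mL final; 16 h at 37 C, then LiveBLAzer 2 h RT, fluorescence.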

Results filed as inconclusive are left out. Active and inactive are the calls of the source. Unless noted, the call rests on the fitted dose curve. Bridge positions count the residues as written; N and C are the ends. Square brackets hold non-standard residues; d marks the D form. Peptide text beside a SMILES is read from it. * marks the point of attachment. Sta = CC(C)C[C@H](N)[C@@H](O)CC(=O)O; hArg = N=C(N)NCCCC[C@H](N)C(=O)O; pGlu = O=C1CC[C@@H](C(=O)O)N1; Isovaleryl = CC(C)CC(=O)*; Mpa = O=C(O)CCS

Sequence of Muscarinic acetylcholine receptor M1 (Homo sapiens) (P11229 whole entry, looked up): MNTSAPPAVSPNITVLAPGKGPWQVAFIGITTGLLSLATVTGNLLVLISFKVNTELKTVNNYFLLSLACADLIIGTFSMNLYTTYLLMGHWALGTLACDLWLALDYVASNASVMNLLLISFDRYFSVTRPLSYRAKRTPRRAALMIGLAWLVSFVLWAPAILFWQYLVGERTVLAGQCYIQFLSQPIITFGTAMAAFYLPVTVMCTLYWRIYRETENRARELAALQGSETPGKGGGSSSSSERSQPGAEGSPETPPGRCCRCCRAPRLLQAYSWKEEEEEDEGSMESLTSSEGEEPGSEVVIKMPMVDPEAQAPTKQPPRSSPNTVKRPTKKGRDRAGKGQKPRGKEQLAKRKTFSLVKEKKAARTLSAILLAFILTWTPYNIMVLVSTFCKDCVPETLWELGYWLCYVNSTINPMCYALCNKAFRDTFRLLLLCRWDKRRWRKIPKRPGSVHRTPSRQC
Sequence of KiSS-1 receptor (Homo sapiens) (Q969F8 whole entry, looked up): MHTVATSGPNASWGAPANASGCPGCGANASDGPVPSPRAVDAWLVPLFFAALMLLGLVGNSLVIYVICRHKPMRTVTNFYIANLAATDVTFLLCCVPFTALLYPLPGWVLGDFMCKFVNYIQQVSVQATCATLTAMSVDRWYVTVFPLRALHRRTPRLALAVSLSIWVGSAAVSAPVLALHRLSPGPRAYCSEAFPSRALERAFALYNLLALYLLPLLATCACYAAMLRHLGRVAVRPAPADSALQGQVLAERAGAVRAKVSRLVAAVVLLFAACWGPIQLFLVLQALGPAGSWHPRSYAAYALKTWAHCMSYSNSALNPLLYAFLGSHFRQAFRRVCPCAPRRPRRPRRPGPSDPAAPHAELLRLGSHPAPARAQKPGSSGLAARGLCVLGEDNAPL
Sequence of 5-hydroxytryptamine receptor 2A (Homo sapiens) (P28223 whole entry, looked up): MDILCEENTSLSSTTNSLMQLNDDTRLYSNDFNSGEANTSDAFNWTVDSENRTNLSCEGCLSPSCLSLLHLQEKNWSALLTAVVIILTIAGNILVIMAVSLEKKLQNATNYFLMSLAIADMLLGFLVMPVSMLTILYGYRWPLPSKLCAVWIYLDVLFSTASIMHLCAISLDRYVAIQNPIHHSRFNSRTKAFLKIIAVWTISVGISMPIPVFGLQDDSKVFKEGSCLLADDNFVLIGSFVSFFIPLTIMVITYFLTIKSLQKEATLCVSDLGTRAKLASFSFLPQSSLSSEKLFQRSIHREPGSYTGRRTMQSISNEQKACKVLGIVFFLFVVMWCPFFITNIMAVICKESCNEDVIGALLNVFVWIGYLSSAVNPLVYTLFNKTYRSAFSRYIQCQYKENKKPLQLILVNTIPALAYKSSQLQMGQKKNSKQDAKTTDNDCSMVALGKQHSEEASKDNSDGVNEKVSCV

`CN1CC[C@]23c4c5ccc(O)c4O[C@H]2[C@@H](O)C=C[C@H]3[C@H]1C5`: the Potency result in experiment [1], in experiment [2], in [3], in experiment [4], in [5] and in experiment [6] was “inactive” in each case. The Potency result in experiment [7], in [8], in [9], in [10], in experiment [11] and in experiment [12] was “inactive” each time.

In the case of `Cc1nnc(-c2ccccc2)c(=O)n1N`, the Potency entry in experiment [2], in [3], in experiment [13], in experiment [14], in experiment [4] and in experiment [15] was “inactive” in each case. Also, the Potency entry in [5], in [6], in experiment [16], in experiment [17], in experiment [7] and in experiment [8] was “inactive” throughout. The Potency entry in experiment [9] and in experiment [12] was “inactive” in each case.

As for `CCNC(=O)[C@@H]1CCCN1C(=O)[C@H](CCCN=C(N)N)NC(=O)[C@H](CC(C)C)NC(=O)CNC(=O)[C@H](Cc1ccc(O)cc1)NC(=O)[C@H](CO)NC(=O)[C@H](Cc1c[nH]c2ccccc12)NC(=O)[C@H](Cc1cnc[nH]1)NC(=O)[C@@H]1CCC(=O)N1` ([pGlu]HWSYGLRP-NHEt), the Potency result in [5], in [6], in [16] and in experiment [17] was “inactive” throughout.

`O=S(=O)(O)c1cc(O)ccc1O`: the Potency result in [14], in experiment [18] and in experiment [4] was “inactive” throughout.

As for `NC(=O)[C@@H]1CSSCCC(=O)N[C@@H](CCCCN=C(N)N)C(=O)NCC(=O)N[C@@H](CC(=O)O)C(=O)N[C@@H](Cc2c[nH]c3ccccc23)C(=O)N2CCC[C@H]2C(=O)N1` ([Mpa][hArg]GDWPC-NH2; disulfide 1-7), the Potency entry in experiment [5], in [6], in experiment [16] and in experiment [17] was “inactive” in each case.

In the case of `COCCOCCO`, the Potency entry in [2], in experiment [3], in experiment [16], in experiment [7], in [8] and in experiment [9] was “inactive” in each case. Further, the Potency in experiment [18] was 1620 nM (active).

Turning to `CC(C)CC(=O)N[C@H](C(=O)N[C@H](C(=O)N[C@@H](CC(C)C)[C@@H](O)CC(=O)N[C@@H](C)C(=O)N[C@@H](CC(C)C)[C@@H](O)CC(=O)O)C(C)C)C(C)C` (Isovaleryl-VV[Sta]A[Sta]-OH), the Potency result in [5], in experiment [6], in experiment [16] and in experiment [17] was “inactive” each time.

`C#C[C@]1(O)CC[C@H]2[C@@H]3CCC4=CC(=O)CCC4=C3C=C[C@@]21CC`: the Potency entry in experiment [1], in experiment [2], in experiment [3], in experiment [14], in [6] and in experiment [16] was “inactive” each time. Also, the Potency result in experiment [17], in experiment [11] and in [12] was “inactive” each time.

With `CN1C(=O)C(O)N=C(c2ccccc2)c2cc(Cl)ccc21` (stereo not given), the Potency entry in experiment [1], in [2], in experiment [3], in experiment [6], in experiment [16] and in experiment [17] was “inactive” throughout. The Potency result in experiment [7], in [8], in experiment [9], in experiment [11] and in experiment [12] was “inactive” throughout.

As to `N#CC(C#N)=Cc1ccc(O)c(O)c1`, the Potency entry in experiment [2], in experiment [3], in [19], in experiment [13], in [14] and in experiment [18] was “inactive” each time. For the same molecule, the Potency entry in experiment [4], in [15], in experiment [9] and in [11] was “inactive” in each case.

In the case of `CCCCC(CC)COC(=O)c1ccccc1C(=O)OCC(CC)CCCC` (stereo not given), the Potency entry in experiment [1], in experiment [3], in experiment [19], in experiment [13], in [14] and in [18] was “inactive” in each case. Also, the Potency entry in experiment [9] and in experiment [12] was “inactive” in each case.

As for `N#CCc1ccc(Cl)cc1`, the Potency result in experiment [2], in [3], in [19], in experiment [14], in [4] and in experiment [15] was “inactive” each time. The Potency entry in [5], in experiment [6], in experiment [16], in experiment [17], in experiment [7] and in experiment [9] was “inactive” throughout. Besides, the Potency result in experiment [11] and in experiment [12] was “inactive” in each case.

The values are drawn from PubChem BioAssay (Tox21).
